Reference: PubChem BioAssay (NCATS)
Results filed as inconclusive are left out. A number with no mark means an inactive call. Calls come from the whole dose curve; as a rule, active = well fitted activation curve with a large enough effect; inconclusive = small, poorly fitted or top-dose-only effect; inactive = no such curve, though single readings can be large or run the other way.

Molecular target: Cellular tumor antigen p53 (Homo sapiens) (UniProt P04637)
Test: Primary qHTS for small molecule compounds that upregulate eGFP-tagged delta133p53alpha (in N-terminal) cells. (AID 2060322);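 note: cells pre-induced with doxycycline then dosed without doxycycline; series mostly up to about 56 µM; 0% = DMSO vehicle and 100% = reference activator; nearly all actives have a fitted effect of over 75% in size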
Details: NCI-H358 eGFP-delta133p53alpha fluorescence, 24 h; activation: active compounds read high
How it was run: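 NCI-H358 cells pre-induced 24 h with 10 ng/ml doxycycline for eGFP-delta133p53alpha, plated dox-free and exposed 24 h at 37C to titrated compounds. Fixed, Hoechst-stained; gated GFP peak intensity by laser scanning cytometry, normalized to DMSO (0%) and 57.5 uM 5-azacytidine (100%).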

Cellular tumor antigen p53 (Homo sapiens), sequence (P04637 whole entry, looked up): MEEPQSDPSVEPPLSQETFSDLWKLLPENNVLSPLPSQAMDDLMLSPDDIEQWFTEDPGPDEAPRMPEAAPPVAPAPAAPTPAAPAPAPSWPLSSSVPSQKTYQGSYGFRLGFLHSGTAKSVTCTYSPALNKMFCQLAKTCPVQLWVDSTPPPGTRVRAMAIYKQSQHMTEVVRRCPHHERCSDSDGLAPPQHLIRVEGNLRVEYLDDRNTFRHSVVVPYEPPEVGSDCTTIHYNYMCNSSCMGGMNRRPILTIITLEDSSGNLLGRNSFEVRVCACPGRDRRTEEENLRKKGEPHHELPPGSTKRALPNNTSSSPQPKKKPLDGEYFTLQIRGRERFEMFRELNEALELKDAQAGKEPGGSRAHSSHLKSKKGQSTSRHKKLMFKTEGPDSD

SMILES | activation [%]
COc1cc(CO)cc(OC)c1O[C@@H]1O[C@H](CO)[C@@H](O)[C@H](O)[C@H]1O | -2.68
O=C(OCC12OC1C=CC(OC(=O)c1ccccc1)C2O)c1ccccc1 (stereo not drawn) | 10.7
CN1CCc2cc3c(cc2C(=O)Cc2cc4c(cc2C1)OCO4)OCO3 | -8.04
CC1OC(OC2C(CO)OC(OCC3OC(OC(=O)C45CCC(C)(C)CC4C4=CCC6C7(C)CCC(OC8OC(CO)C(O)C(OC9OC(CO)C(O)C(O)C9O)C8O)C(C)(C)C7CCC6(C)C4(C)CC5)C(O)C(O)C3O)C(O)C2O)C(O)C(O)C1OC1OC(CO)C(O)C(O)C1O (stereo not drawn) | -2.29
COc1cc(/C=C/C(=O)OC2CC(OC(C)=O)C(OC(C)=O)C3C2CCC2C(=O)OC(c4ccoc4)CC23C)ccc1O[C@@H]1O[C@H](CO)[C@@H](O)[C@H](O)[C@H]1O (stereo partly drawn) | -16
C=C1C2CCC3CC2(CC(O)C2(O)C1CC(OC1OC(CO)C(O)C(O)C1O)C2(C)C)CC3(C)O (stereo not drawn) | 19.6
CC(=O)OCC1OC(O[C@H]2CC[C@]34C[C@]35CC(O)[C@]3(C)[C@@H]([C@H](C)CC/C=C(\C)C(=O)O)C(O)C[C@@]3(C)C5CC[C@H]4C2(C)C)C(O)C(O)C1OC1OCC(O)C(O)C1O (stereo partly drawn) | -13
CC1(C)CC[C@]2(C(=O)O[C@@H]3O[C@H](CO)[C@@H](O)[C@H](O)[C@H]3O)CC[C@]3(C)C(=CCC4[C@@]5(C)C[C@@H](O)[C@H](O)[C@](C)(C(=O)O)C5CC[C@]43C)C2C1O (stereo partly drawn) | -2.68
